Screens: PubChem, Broad Institute
Shown is part of a subset that was picked to be rich in hits.
IDE exosite inh – exo-site inhibitors of human insulin-degrading enzyme | purified IDE, FL-6b probe fluorescence polarization; hits give low values | z-score at 20 µM | 17,000 tested, 6.3% active;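 active = z-score of -3 or lower, meaning strong loss of probe binding signal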;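 also: His-tagged human IDE residues 42-1019 made in E. coli with 30 nM FL-6b probe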
Target sequence (P14735 42-1019 limits assumed): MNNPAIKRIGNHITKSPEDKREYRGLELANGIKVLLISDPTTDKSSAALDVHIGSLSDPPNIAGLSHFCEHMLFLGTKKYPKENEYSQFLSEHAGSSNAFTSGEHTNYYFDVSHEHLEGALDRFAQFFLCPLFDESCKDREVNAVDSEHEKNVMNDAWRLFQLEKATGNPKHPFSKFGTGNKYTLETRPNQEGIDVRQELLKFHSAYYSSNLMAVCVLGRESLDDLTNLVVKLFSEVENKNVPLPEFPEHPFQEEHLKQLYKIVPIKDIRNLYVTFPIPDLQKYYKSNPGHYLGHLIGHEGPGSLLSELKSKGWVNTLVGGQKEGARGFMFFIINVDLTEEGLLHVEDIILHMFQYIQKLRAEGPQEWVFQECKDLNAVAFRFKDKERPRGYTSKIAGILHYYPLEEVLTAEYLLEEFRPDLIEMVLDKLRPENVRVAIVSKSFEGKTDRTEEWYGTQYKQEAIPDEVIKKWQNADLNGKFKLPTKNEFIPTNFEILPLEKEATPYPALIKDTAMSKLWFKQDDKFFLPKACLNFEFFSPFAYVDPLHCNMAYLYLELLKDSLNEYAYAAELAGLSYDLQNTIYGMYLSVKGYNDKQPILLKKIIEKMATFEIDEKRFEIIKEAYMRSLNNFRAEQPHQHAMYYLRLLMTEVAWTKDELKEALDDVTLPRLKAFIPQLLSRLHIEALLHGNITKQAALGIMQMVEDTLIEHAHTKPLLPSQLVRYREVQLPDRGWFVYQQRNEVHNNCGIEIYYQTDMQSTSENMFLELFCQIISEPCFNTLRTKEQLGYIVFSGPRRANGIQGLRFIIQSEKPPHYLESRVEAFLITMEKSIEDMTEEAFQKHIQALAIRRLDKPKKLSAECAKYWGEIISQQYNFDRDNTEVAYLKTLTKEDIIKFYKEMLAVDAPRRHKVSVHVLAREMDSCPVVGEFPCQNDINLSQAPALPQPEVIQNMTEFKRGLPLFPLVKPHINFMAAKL
* hit, by the source's call; ! = not active in a repeat.

SMILES	IDE exosite inh
O=C(Nc1ccccc1F)N1CC(=O)N2[C@@H](CO)[C@H](c3ccc(-c4ccc(F)cc4)cc3)[C@@H]2C1	1.4
O=C(Nc1ccccc1)N1CC(=O)N2[C@H](CO)[C@H](c3ccc(C#CC4CC4)cc3)[C@H]2C1	-0.6
CC(C)NC(=O)N1[C@H](CO)[C@@H](c2ccccc2-c2ccc(F)cc2)[C@@H]1C#N	-0.079
CO[C@H]1CN(C)C(=O)c2cc(NC(=O)NC3CCCCC3)ccc2OC[C@@H](C)N(CC2CCOCC2)C[C@@H]1C	0.82
COCC(=O)N1CC2(C1)CN(Cc1ccccc1F)[C@H](CO)c1[nH]c3cc(OC)ccc3c12	-2.2
N#Cc1cccc(-c2ccc(C3[C@H]4CNC[C@@H]3N4Cc3cc(-c4ccccc4)on3)cc2)c1 (stereo partly drawn)	0.99
O=C(Nc1cccc(F)c1)N1C[C@@H]2N[C@H](C1)C2c1ccc(-c2cccnc2)cc1 (stereo partly drawn)	1.4
O=C(C[C@H]1CC[C@@H]2[C@H](COC[C@@H](O)CN2Cc2ccc(Oc3ccccc3)cc2)O1)N1CCN(c2ccccc2)CC1	1.1
O=C(Nc1ccccc1)N1CC(=O)N2[C@@H](CO)[C@H](c3ccc(C#CC4CC4)cc3)[C@@H]2C1	-0.6
O=S(=O)(c1ccccc1)N1CCCCN2[C@H](CO)[C@H](c3ccc(C#Cc4ccccc4)cc3)[C@@H]2C1	3.7
CCCNC(=O)N1CC2(C1)[C@H](c1ccccc1)[C@H](CO)N2C(=O)CC1CC1	0.96
COCC(=O)N1[C@H](C(=O)NCc2ccccc2)[C@@H](CO)[C@@H]2Cn3c(cccc3=O)[C@@H]21	-0.082
COc1ccc(S(=O)(=O)N2[C@@H]3CNC[C@H]2C3c2ccc(-c3ccccc3OC)cc2)cc1 (stereo partly drawn)	-3.6*!
COc1ccccc1-c1ccc([C@H]2[C@H]3CN(C(=O)NC4CCCC4)CCCCN3[C@H]2CO)cc1	-14*
COc1ccccc1-c1ccc(C2[C@H]3CNC[C@@H]2N3C(=O)Nc2ccccc2Cl)cc1 (stereo partly drawn)	-3.2*
CO[C@H]1CN(C)C(=O)c2cc(NC(C)=O)ccc2OC[C@H](C)N(Cc2ccncc2)C[C@H]1C	0.082
O=C(C1CC1)N1CC(=O)N2[C@H](CO)[C@H](c3ccc(C#Cc4cccc(F)c4)cc3)[C@H]2C1	-9.6*
COc1ccccc1C#Cc1ccc([C@H]2[C@@H](CO)N3CCCCN(CCC(F)(F)F)C[C@@H]23)cc1	-6.9*
O=C(Nc1ccccc1F)N1CC(=O)N2[C@H](CO)[C@@H](c3ccc(C#Cc4ccccc4)cc3)[C@H]2C1	-0.57
CC(C)CC#Cc1ccc([C@@H]2[C@@H](CO)N3C(=O)CN(C(=O)c4ccccn4)C[C@H]23)cc1	-0.0019
C[C@H](NC(=O)C[C@@H]1C=C[C@H](NS(=O)(=O)c2cccc(F)c2)[C@@H](CO)O1)c1ccccc1	2.2
CCCC#Cc1ccc([C@@H]2[C@@H](CO)N3CCCCN(Cc4cncnc4)C[C@H]23)cc1	3.7
O=C(Nc1cccc(F)c1)N1CC(=O)N2[C@H](C1)[C@H](c1ccc(-c3ccccc3)cc1)[C@@H]2CO	-0.76
C[C@H](O)C#Cc1ccc([C@@H]2[C@@H](CO)N3CCCCN(C(=O)c4ccc5c(c4)OCO5)C[C@@H]23)cc1	0.73
O=C(c1ccc(F)cc1)N1CCCCN2[C@@H](CO)[C@@H](c3ccc(/C=C/c4ccccc4)cc3)[C@@H]2C1	-0.79
SMILES	IDE exosite inh
N#C[C@@H]1[C@H](c2ccc(-c3ccccc3F)cc2)[C@@H](CO)N1C(=O)C1CC1	-0.081
CN(C)CC#Cc1ccc([C@@H]2[C@@H](CO)N3C(=O)CN(C(=O)c4ccccc4)C[C@@H]23)cc1	4.2
COc1cccc(-c2ccc([C@@H]3[C@H]4CN(C(=O)NC(C)C)CCCCN4[C@H]3CO)cc2)c1	-8*
C[C@H](CO)N1C[C@H](C)[C@@H](CN(C)S(=O)(=O)c2ccccc2)OCCCC[C@H](C)Oc2ccc(NC(=O)Nc3ccc4c(c3)OCO4)cc2C1=O	1.2
CCCNC(=O)N1CC(=O)N2[C@H](CO)[C@H](c3ccc(C#CCC4CCCC4)cc3)[C@@H]2C1	-0.0019
COc1ccccc1NC(=O)N1CCCCN2[C@@H](CO)[C@H](c3ccc(-c4cccc(C)c4)cc3)[C@@H]2C1	-2.8
COCC(=O)N1CCCCN2[C@H](C1)[C@@H](c1ccc(-c3ccc(F)cc3)cc1)[C@@H]2CO	1.1
CN(C)C(=O)C[C@H]1C[C@@H]2c3cc(NC(=O)c4cccnc4)ccc3O[C@@H]2[C@H](CO)O1	-0.57
COc1ccccc1C#Cc1ccc([C@H]2[C@@H](CO)N(C(=O)C3CCCCC3)[C@H]2C#N)cc1	-5.1*
CCCC#Cc1ccc([C@H]2[C@@H](CO)N3CCCCN(S(C)(=O)=O)C[C@@H]23)cc1	1.4
C[C@H]1CN([C@@H](C)CO)C(=O)CCCn2cc(nn2)CO[C@H]1CN(C)C(=O)c1ccc(N2CCN(C)CC2)cc1	-0.66
O=C(Cc1ccccn1)N1CC(=O)N2[C@H](CO)[C@@H](c3ccc(C#CCC4CCCC4)cc3)[C@@H]2C1	1.4
C(=C\c1ccc(C2[C@@H]3CN(Cc4ccccn4)C[C@H]2N3)cc1)/c1ccccc1 (stereo partly drawn)	-5.2*
COc1ccc(C#Cc2ccc([C@@H]3[C@H](CO)N4C(=O)CN(C(=O)c5ccncc5)C[C@@H]34)cc2)cc1	3.3
Cc1ccc(-c2ccc([C@H]3[C@H](CO)N4C(=O)CN(C(=O)c5cccnc5)C[C@@H]34)cc2)cc1	-3.2*
CCCC#Cc1ccc([C@H]2[C@H](CO)N3CCCCN(Cc4ccncc4)C[C@@H]23)cc1	-0.41
COc1ccc2c3c(n(C)c2c1)[C@H](CO)N(Cc1ccccc1F)CC31CCN(C(=O)C2CCOCC2)CC1	-0.89
COCC(=O)N1CCC2(CC1)CN(Cc1ccccc1Cl)[C@H](CO)c1[nH]c3cc(OC)ccc3c12	-1.8
COc1cccc(-c2ccc([C@H]3[C@H](CO)N4CCCCN(C(=O)c5ccc6c(c5)OCO6)C[C@@H]34)cc2)c1	0.9
Cc1cccc(-c2ccc([C@H]3[C@@H](CO)N4CCCCN(Cc5cccnc5)C[C@@H]34)cc2)c1	-1.8
N#C[C@@H]1[C@@H](c2ccccc2-c2ccccc2F)[C@H](CO)N1C(=O)C1CCOCC1	3.8
CNC[C@@H]1OCCCC[C@@H](C)Oc2ccc(N)cc2C(=O)N([C@@H](C)CO)C[C@H]1C	0.2
O=C(c1ccncc1)N1CCCCN2[C@@H](CO)[C@H](c3ccc(C#Cc4ccccn4)cc3)[C@@H]2C1	-1.1
CCN(C[C@@H]1N[C@H](CO)[C@H]1c1ccc(-c2ccccc2)cc1)C(=O)COC	-2.5
CCCN1[C@@H]2c3ccc(-c4ccncc4)c(=O)n3C[C@@H]2[C@@H](CO)[C@@H]1C(=O)NCCCN1CCOCC1	-0.78
SMILES	IDE exosite inh
COCC(=O)Nc1ccc2c(c1)C(=O)N(C)C[C@H](OC)[C@H](C)CN(C(=O)c1ccncc1)[C@H](C)CO2	0.37
COc1cccc(-c2ccccc2[C@H]2[C@@H](C#N)N(C(=O)c3ccccn3)[C@@H]2CO)c1	-0.39
CN1CCN(C(=O)c2cc3c(c(-c4cccc(C#CCC5CCCC5)c4)n2)[C@H](CCO)N(S(=O)C(C)(C)C)C3)CC1 (stereo partly drawn)	-0.25
CN1CCCCN2[C@@H](CO)[C@@H](c3ccc(C#Cc4ccccc4F)cc3)[C@@H]2C1	-5*
CCCC#Cc1ccc([C@@H]2[C@@H](CO)N3CCCCN(S(=O)(=O)CC)C[C@@H]23)cc1	-2.1
CCC(=O)N1[C@H](CO)[C@H](c2ccc(-c3ccccc3OC)cc2)[C@@H]1CNC(C)=O	-15*
CCCC#Cc1ccc([C@H]2[C@@H](CO)N3C(=O)CN(C(=O)Cc4cccnc4)C[C@@H]23)cc1	-0.66
O=C(C[C@@H]1CC[C@@H](NS(=O)(=O)c2ccccc2F)[C@@H](CO)O1)NCCCN1CCOCC1	0.2
Cc1ccccc1-c1ccc([C@@H]2[C@@H](CO)N3C(=O)CN(C(=O)c4ccncc4)C[C@H]23)cc1	-2.3
